Results published in PubChem BioAssay AID2289 (National Center for Advancing Translational Sciences (NCATS), 2010).
The whole screen tested about 340,000 compounds, of which about 3,300 (0.97%) were called active. Inconclusive results (about 9%) are left out. The call rests on the fitted dose curve; in most records, active means well fitted inhibition curve with a large enough effect; inconclusive means small, poorly fitted or top-dose-only effect, or effect the other way; inactive means flat fitted curve, though single readings scatter. This is one part of the list.

Test: qHTS Assay for Modulators of miRNAs and/or Inhibitors of miR-21; further: nearly all actives have a fitted effect of over 55% in size
Conditions: HeLa miR-21-FLuc reporter, luciferase luminescence, 48 h; actives lower the signal
Procedure, shortened: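 HeLa cells stably expressing CMV-driven firefly luciferase with a downstream miR-21 binding sequence, endogenously expressing miR-21, were treated with titrations (up to about 40uM final) for 48 hours at 37 degree Celsius. Luciferase luminescence was read after lysis.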
Potency means the concentration at half of the fitted maximal effect.

SMILES	Potency
CC(=O)c1sc2nc(-c3ccco3)ccc2c1N	14.7 µM (active)
CNc1nc(N2CCc3ccccc32)ncc1F	1.85 µM (active)
Nc1c(Br)cc2oc(-c3ccccc3)nc2c1Br	2.07 µM (active)
CCOC(=O)c1ccc(Nc2cnc3ccccc3n2)cc1	1.47 µM (active)
Cc1ccc2cc(CCNC(=O)c3ccco3)c(=O)[nH]c2c1	5.85 µM (active)
O=C(NC1CCCC1)c1cc(-c2cccc(Cl)c2)on1	4.65 µM (active)
Cc1[nH]c2ccccc2c1C(=O)CSC(=S)N1CCCCC1	3.29 µM (active)
COc1ccc(C2CC(=O)N(C)c3ccccc3S2)cc1OC (centres undefined)	18.5 µM (active)
Cc1ccc2cc(NC(=O)c3cccc(F)c3)ccc2n1	0.464 µM (active)
CC(C)=CCN1CCN(Cc2cnc(N3CCOCC3)s2)CC1CCO (centres undefined)	1.65 µM (active)
CC(/C=N/NC(=O)Cc1cccs1)=C\c1ccccc1	6.56 µM (active)
O=C(c1ccc(F)cc1)N1CCC(c2ccccc2)C1 (centres undefined)	7.36 µM (active)
N/C(=N\OC(=O)c1cccc2ccccc12)c1ccncc1	16.5 µM (active)
COc1ccc2nc(NC(=O)c3ccc(Br)s3)sc2c1	1.17 µM (active)
O/N=C/c1cn(-c2ccc(Cl)cc2)nn1	13.1 µM (active)
COc1ccccc1Nc1nc(N)nc(CSC(=S)N2CCOCC2)n1	16.5 µM (active)
Cc1ccc(C2=N/C(=C/N3CCOCC3)C(=O)O2)cc1	6.56 µM (active)
O=C(COc1ccc2c(c1)CCC2)N1CCc2ccccc21	3.29 µM (active)
CCc1ccc(OCC(=O)N2CCc3ccccc32)cc1	4.65 µM (active)
N/C(=N\OC(=O)c1ccco1)c1ccccc1	5.21 µM (active)
Cc1ccc(/C(N)=N/OC(=O)c2ccc(Cl)cc2Cl)cc1	1.04 µM (active)
CC(C)c1ccc(/C=C/C(=O)N2CCOCC2)cc1	2.93 µM (active)
Cc1cc(C)nc(S/C=C/C(=O)c2ccccc2F)n1	11.7 µM (active)
Cn1/c(=N/N=C/c2ccccn2)sc2ccccc21	2.07 µM (active)
Cc1nnc(SCc2nc(N)nc(Nc3ccccc3)n2)s1	11.7 µM (active)
CCC(C)C(=O)N1CCc2cc(-c3csc(N)n3)ccc21 (centres undefined)	1.65 µM (active)

SMILES	Potency
O=C(CSc1ccc(F)cc1)Nc1ccc(C2SCCS2)cc1	11.7 µM (active)
COC(=O)c1sccc1N/N=C/c1ccc(OC)c(OC)c1OC	6.56 µM (active)
NC(=O)c1cnn(-c2cc(Oc3ccccc3)ncn2)c1N	2.07 µM (active)
CCCCn1cnc2sc(-c3ccccc3)cc2c1=O	1.31 µM (active)
COc1cccc(COc2ccc3c(C)cc(=O)oc3c2)c1	2.07 µM (active)
Brc1ccccc1-c1nnc(SCc2nc3ccccc3s2)o1	8.26 µM (active)
N#Cc1ccccc1NC(=O)c1ccc2c(Cl)c3c(nc2c1)CCCC3	2.93 µM (active)
COc1ccc(-c2csc(NCc3ccco3)n2)cc1C	5.85 µM (active)
Cc1cccc(C(=O)Nc2sc3c(c2C#N)CCCCC3)c1	0.261 µM (active)
Oc1ccc(/C=N/Nc2ccc(Cl)nn2)cc1O	13.1 µM (active)
CC(=O)Cn1cnc2sc(-c3ccccc3)cc2c1=O	4.14 µM (active)
Cc1ccccc1C(=O)O/N=C(\N)c1ccncc1	6.56 µM (active)
CCOC(=O)N/N=C/C(Cl)=C/c1ccccc1	10.4 µM (active)
Cc1ccccc1-c1nc2cc(NC(=O)C3CC3)ccc2o1	0.414 µM (active)
Cc1ccc(Cn2nc(C)cc2C(=O)Nc2ccccc2Cl)cc1	7.36 µM (active)
CCSc1nc(N)nc(-c2cccs2)c1C#N	16.5 µM (active)
Cc1ccccc1-c1nnc(CN2CCC(C)CC2)o1	14.7 µM (active)
COc1ccc(C(=O)N2CCc3ccccc32)cc1	18.5 µM (active)
COc1ccc(NC(=O)CSc2ccccc2)c([N+](=O)[O-])c1	7.36 µM (active)
O=C(/C=C/c1ccc(-c2ccc(F)cc2)o1)N1CCCC1	5.85 µM (active)
COc1cc(Cl)ccc1OCc1cc(C(=O)N(C)CCc2cnn(C)c2)no1	5.85 µM (active)
Cc1cccc(NC(=O)C(=O)NCCCc2ccccc2)c1	16.5 µM (active)
COc1cccc2[nH]c(=O)c(-c3ccccc3)cc12	1.65 µM (active)
Cc1ccc(O)c(-c2cc(C(=O)Nc3cccnc3)[nH]n2)c1	2.61 µM (active)
O=C(Nc1ccc(Cl)cc1Cl)c1ccc2ncsc2c1	2.33 µM (active)
Cc1ccc(-c2nc(-c3ccncc3)no2)cc1	1.47 µM (active)

SMILES	Potency
O=C(COc1ccc(Br)cc1Br)NC(=O)NC1CCCC1	5.21 µM (active)
O=C(COc1ccc(Cl)cc1Cl)NC(=O)N1CCCCC1	6.56 µM (active)
CC1CCCN(c2ccc(C(=O)NCc3cccs3)cn2)C1 (centres undefined)	6.56 µM (active)
O=c1cc(-c2ccccc2)oc2ccc(O)cc12	3.29 µM (active)
COc1ccc(C(=O)N/N=C(/C)c2ccc(N3CCCCC3)cc2)cc1	8.26 µM (active)
COc1ccccc1-c1ccc(NC2CCCCC2)nn1	7.36 µM (active)
Cn1nc(NC(=O)C(F)(F)F)c2ncc(-c3ccc(Cl)cc3)nc21	9.27 µM (active)
Cc1cc(C)n2ncc(/C(N)=N/OC(=O)c3ccccc3F)c2n1	1.85 µM (active)
NC(=O)c1ccc(NC(=O)c2cnc3ccccc3n2)cc1	7.36 µM (active)
COc1ccc2oc(-c3ccc(C)c(NC(=O)c4ccc5c(c4)OCCO5)c3)nc2c1	8.26 µM (active)
CCC(=O)Nc1ccc2c(c1)ncn2-c1ccc(OC)cc1	16.5 µM (active)
CCCCN(C(=O)Cc1cccs1)c1nnc(-c2cccnc2)s1	14.7 µM (active)
COc1ccc2oc(=O)c(-c3nc4ccccc4o3)cc2c1	9.27 µM (active)
Cc1ccc2c(C)c(C(=O)N3CCCC(C(N)=O)C3)oc2c1C (centres undefined)	13.1 µM (active)
Cc1ccc(NC(=O)/C(C#N)=C/c2ccc(C)o2)cc1	0.329 µM (active)
Cc1ccc(/C=N/c2sc3c(c2C#N)CCC3)s1	0.261 µM (active)
O=C(/C=C/c1ccc(-c2cccc([N+](=O)[O-])c2)o1)N1CCOCC1	7.36 µM (active)
Cc1nc2ccc(NC(=O)COc3ccccc3F)cc2s1	7.36 µM (active)
CCOc1ccc(/C=N/N(C)c2ccccc2)cc1OC	4.65 µM (active)
Cc1cc(C(=O)NNC(=S)Nc2ccccc2C)cs1	1.65 µM (active)
CC1Oc2ccccc2N(CC(=O)NCc2ccccc2)C1=O (centres undefined)	9.27 µM (active)
O=C(Nc1ccc2c(c1)CCC2)C1COc2ccccc2O1 (centres undefined)	1.47 µM (active)
COc1ccccc1/C=C/C=N/NC(=O)c1cccs1	3.69 µM (active)
COc1ccccc1-c1cc(C(=O)N2CCCC2)no1	1.85 µM (active)
COc1ccc2nc3sc(C(=O)NCc4cccs4)c(N)c3cc2c1	1.31 µM (active)
CCc1ccc(O)c(-c2cc(C(=O)Nc3cccnc3)[nH]n2)c1	2.33 µM (active)

SMILES	Potency
O=C(Nc1ccc(Br)cc1)C1Cc2ccccc2O/C1=N\O (centres undefined)	7.36 µM (active)
CCOC(=O)c1sc2nc3c(cc2c1N)COC(C(C)C)C3 (centres undefined)	0.0414 µM (active)
COc1ccccc1OCCCOc1ccc(C)cc1Br	14.7 µM (active)
C=CCNC(=O)c1cc(-c2ccccc2O)on1	16.5 µM (active)
Clc1ccccc1-c1nnc(-c2ccc3c(c2)OCO3)o1	0.585 µM (active)
O=C(Nc1nc2ccccc2s1)Nc1ccc(F)cc1F	0.736 µM (active)
O=C1/C(=C\Nc2ccc(Cl)cc2)CCN1c1ncccn1	1.31 µM (active)
Cc1cc2ncc(-c3ccccc3)nc2cc1C	0.656 µM (active)
O=C(O)c1cc(N/N=C/C=C/c2ccccc2)ccc1Cl	0.826 µM (active)
COc1ccc(NC(=O)C2C3CC/C=C\CCC32)cc1 (centres undefined)	6.56 µM (active)
Cc1ccsc1/C=C1\CCC(C2CCCC2)C1=O (centres undefined)	3.69 µM (active)
O=C(N/N=C/c1cn(-c2ccccc2)nc1-c1cc2ccccc2o1)c1ccccc1Br	0.927 µM (active)
Cc1c(-c2nnc(SCC(=O)Nc3ccccc3F)o2)nnn1-c1ccc(F)cc1	2.93 µM (active)
Cc1[nH]n(C(N)=S)c(=O)c1N=Nc1ccc2ccccc2c1	1.47 µM (active)
C#Cc1cccc(NC(=O)c2ccc(Cl)cc2Cl)c1	1.17 µM (active)
O=C(Nc1ccc2ncccc2c1)c1ccccc1Br	1.65 µM (active)
Cc1ccc2c(c1)c1ncnc(N3CCC4(CC3)OCCO4)c1n2C	7.36 µM (active)
Cc1cc(C(=O)N/N=C/c2c(C)nn(-c3ccccc3)c2C)c(C)o1	8.26 µM (active)
O=C(COc1ccc(Br)cc1Br)NC(=S)Nc1cccc(CO)c1	1.65 µM (active)
Cc1cc(N/N=C/c2ccncc2)nc2ccccc12	5.85 µM (active)
CCn1c(-c2ccc(F)cc2)cnc1SCC(=O)N1CCc2ccccc21	11.7 µM (active)
COc1cccc(NC(=O)c2c(-c3ccc(C)cc3)nnc3ccccc23)c1	4.65 µM (active)
O=C1c2ccccc2NC(c2ccccc2O)N1c1ccc(F)cc1 (centres undefined)	2.93 µM (active)
O=C(Nc1ccc(Br)cn1)c1cccc(-c2cc3ccccc3oc2=O)c1	3.69 µM (active)
O=C(O)c1cc(N/N=C/c2cccs2)ccc1Cl	1.85 µM (active)
Cc1ccc2oc(-c3cccc(NC(=O)Cn4cnc5c(=O)n(C)c(=O)n(C)c54)c3)nc2c1	6.56 µM (active)
